Assay outcomes (PubChem BioAssay)
Efflux pump mplx: blocks antifungal efflux pumps in multiplex yeast assay; S. cerevisiae Candida pump triplex, Nile Red efflux; AID 485275; 0.44% of 330,000 active; inhibition, % at 10 µM;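 active = plate passing quality check with inhibition over a set limit, or well fluorescence over plate mean plus 4 SD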;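 note: Nile Red retained in pooled yeast measured as flow cytometry median fluorescence; higher means more Nile Red kept so more efflux inhibition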
ALR H2O2 inh: inhibitors of human sulfhydryl oxidase ALR; 3.8% of 290,000 active; purified ALR, DTT oxidation, H2O2 HRP-luminol luminescence; P55789; inhibition, % (concentration not given with the values);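 active = mean replicate inhibition above about 79%, with every replicate also reaching it, limit read from the data; inconclusive = only one of the two criteria met; inactive = mean below limit and not every replicate reaching it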
VLA-4 inh: inhibition in a human VLA-4 binding assay; 0.2% of 330,000 active; P13612; inhibition, % (about 7 µM as worked out from the volumes in the protocol); VLA-4 expressing cells, ligand binding flow cytometry; in the data active = inhibition above about 50%
Target sequence (P13612 whole entry, looked up): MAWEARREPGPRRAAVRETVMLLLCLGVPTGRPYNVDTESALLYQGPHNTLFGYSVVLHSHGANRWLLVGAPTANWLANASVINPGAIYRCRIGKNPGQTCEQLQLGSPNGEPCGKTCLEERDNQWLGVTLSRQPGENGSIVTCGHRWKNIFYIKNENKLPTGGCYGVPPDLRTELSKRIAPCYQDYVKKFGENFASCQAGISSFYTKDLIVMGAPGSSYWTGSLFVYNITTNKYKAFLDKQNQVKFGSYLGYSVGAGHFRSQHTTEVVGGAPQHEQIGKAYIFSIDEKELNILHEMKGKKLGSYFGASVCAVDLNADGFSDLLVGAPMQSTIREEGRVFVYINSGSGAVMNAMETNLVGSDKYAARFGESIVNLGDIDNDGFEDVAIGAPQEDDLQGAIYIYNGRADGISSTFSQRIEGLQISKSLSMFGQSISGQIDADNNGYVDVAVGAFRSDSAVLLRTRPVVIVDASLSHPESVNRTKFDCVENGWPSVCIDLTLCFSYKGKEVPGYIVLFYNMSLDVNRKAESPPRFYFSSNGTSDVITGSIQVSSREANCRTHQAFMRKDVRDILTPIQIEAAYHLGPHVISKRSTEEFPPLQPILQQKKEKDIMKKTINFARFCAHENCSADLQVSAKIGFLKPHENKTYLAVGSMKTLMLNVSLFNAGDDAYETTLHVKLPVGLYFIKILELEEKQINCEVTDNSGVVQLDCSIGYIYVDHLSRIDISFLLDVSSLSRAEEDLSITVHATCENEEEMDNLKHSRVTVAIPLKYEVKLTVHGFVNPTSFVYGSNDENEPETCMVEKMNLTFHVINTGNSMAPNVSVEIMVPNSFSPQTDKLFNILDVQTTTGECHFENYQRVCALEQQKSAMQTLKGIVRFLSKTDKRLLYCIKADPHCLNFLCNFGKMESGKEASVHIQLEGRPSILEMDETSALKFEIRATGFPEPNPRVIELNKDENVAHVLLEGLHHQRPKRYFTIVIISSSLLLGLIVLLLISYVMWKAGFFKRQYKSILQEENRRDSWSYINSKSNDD
Bfl-1 A1 inh: inhibitors of the anti-apoptotic protein A1, read as caspase activation; 0.066% of 330,000 active; MEF A1-2A-BIM cells, Caspase-Glo 3/7 luminescence, 3 h; percent of clofoctol response, vehicle zero; caspase activation, % (test concentration not listed); AID 2462;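 active = over half of replicate activation scores above 10%, or exactly half above 10 with the replicate mean above 10; inconclusive = replicate mean below 10 yet half the replicates above 10; inactive = over half of replicates below 10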
AHR activator: activators of human aryl hydrocarbon receptor. P35869. activation, % at 5 µM. AHR-responsive luciferase reporter cells, luminescence. 2.5% of 320,000 active. AID 2796; in the data active = activation above about 47%
Mot1-301 SUMO: inhibitors of SUMOylation pathway: yeast Mot1-301 growth rescue | AID 2716 | growth rescue, % at 18.8 µM | 1% of 320,000 active | S. cerevisiae Mot1-301 growth rescue, ATP luminescence, 38.5C; percent above DMSO median, 100 means doubled;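 active = every valid replicate shows activation above 250% relative to neutral control wells; inactive = the rest, any valid replicate at or below 250%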
Hits are given with their value; n = inactive; u = inconclusive; x = no result shown; + = active, no number. A selection: hits, their analogues and other compounds. The true share with any hit is near 7.2%.

SMILES	Efflux pump mplx	ALR H2O2 inh	VLA-4 inh	Bfl-1 A1 inh	AHR activator	Mot1-301 SUMO
COc1ccccc1C(=O)NNc1ncc(C)s1	n	x	n	n	n	n
COc1ccccc1C(=O)NCCC(=O)N(C)Cc1cccs1	n	n	n	n	n	n
C/C=C/c1ccc(OCC(=O)N2CCc3cc(OC)c(OC)cc3C2)c(OC)c1	n	n	n	n	n	n
O=C(NCc1ccccn1)c1ccc(S(=O)(=O)Nc2ccccc2F)cc1	n	n	n	n	n	n
CCCN1CCC2(CC1)C(C#N)=C(N)Oc1c2sc2nc(C)cc(C)c12	n	n	n	n	61	n
NS(=O)(=O)c1ccc(NC(=O)c2cccc(Cl)c2)cc1	n	n	n	n	n	n
O=C(Nc1cc(Cl)c(Cl)cc1Cl)c1cccnc1	n	n	n	n	n	n
O=C(CN1CCN(C(=O)c2ccccc2F)CC1)Nc1ccc(Br)cc1	n	x	n	n	55.7	n
O=C1C(=O)N(c2nccs2)C(c2ccccc2F)/C1=C(\O)c1ccc2c(c1)OCCO2 (stereo not given)	n	98.0	n	n	n	n
Cc1cccc(NC(=O)COc2ccc(Br)cc2)n1	n	n	n	n	77.6	n
COc1ccc(CCN(C)C2CCCN(C(=O)CCSC)C2)cc1OC (stereo not given)	n	n	n	n	n	n
O=C(NC(c1ccc(Cl)cc1)c1c(O)ccc2ccccc12)c1ccccc1 (stereo not given)	n	n	n	n	n	n
O=C(OCc1ccccc1)Oc1cncc(C(=O)O)c1	n	98	n	n	n	n
Nc1nnc(SCC(=O)c2ccc3ccccc3c2)s1	n	n	n	n	48	n
Cc1ccc(/C=N\NC(=O)CCc2n[nH]c(=O)[nH]c2=O)o1	n	n	n	n	n	n
Cc1ccc(-c2csc3nc(C)n(-n4c(C)ccc4C)c(=O)c23)o1	n	n	n	n	n	n
CC(=O)c1cc(CN2CCN(Cc3ccccc3)C(CCO)C2)cs1 (stereo not given)	n	n	n	n	n	n
COc1cc(NS(=O)(=O)c2ccc(NC(=O)COc3ccc(C)cc3C)cc2)nc(OC)n1	n	x	n	x	n	x
O=C(CSc1nnc(SCc2ccc(Cl)cc2)s1)N/N=C/c1c[nH]c2ccccc12	n	n	n	n	n	n
Cc1ccc2c(c1)-n1c(nc3cc(Cl)ccc3c1=O)C(Cc1ccccc1)NC2=O (stereo not given)	n	n	n	n	n	n
Cc1ccc(NC(=O)CSc2nccn2Cc2ccco2)c(C)c1	n	u	n	n	n	n
Cc1nn(-c2ccccc2)nc1C(=O)NN	n	n	n	n	n	n
Cc1ccc(CNC(=O)/C(C#N)=C\c2ccc(N(C)C)cc2)cc1	n	98	n	n	n	n
O=C(C1CCC(=O)N1C1CCCCC1)N1CCN(c2ccc(F)cc2)CC1 (stereo not given)	n	n	n	n	n	n
O=C(NNc1c2ccccc2nc2ccccc12)c1ccccc1Cl	n	n	n	n	58	n
SMILES	Efflux pump mplx	ALR H2O2 inh	VLA-4 inh	Bfl-1 A1 inh	AHR activator	Mot1-301 SUMO
Cn1cc(SCC(=O)Nc2nc3ccccc3s2)c2ccccc21	n	98	n	n	n	n
CC1(CC(=O)Nc2ccccc2)NC(=S)N(c2ccccc2)N1 (stereo not given)	n	x	n	n	n	n
CCCC1CCC(c2ccc(/C(N)=N/O)cc2)CC1 (stereo not given)	n	93.5	n	n	n	n
Cc1cc(SCC(=O)NC(=O)NCc2ccco2)nc2ccccc12	n	97.6	n	n	n	n
CC(=O)Oc1cc2oc(=O)cc(C)c2cc1OC(C)=O	n	89	n	n	n	n
CCN(CC)S(=O)(=O)c1cccc(C(=O)N/N=C/c2ccc(O)c(O)c2O)c1	n	98.3	n	n	n	n
COc1ccc(Cl)cc1NC(=O)CSc1nnc(C2CC2)n1C	n	n	n	n	n	n
CCc1ccc2[nH]c(C(=O)Nc3ccc(F)cc3Br)cc2c1	n	n	n	n	48.6	n
COc1ccc(NC(=O)c2oc3ccccc3c2NC(=O)c2ccc3c(c2)OCO3)cc1	n	n	n	n	n	n
CC1(C)CC2(CC(c3ccccc3F)c3ccc(O)c(O)c3O2)NC(=S)N1 (stereo not given)	n	99.0	n	n	n	n
CC(=O)c1cc(NC(=O)c2ccc(Cl)cc2)c(=O)oc1/C=C/N(C)C	n	97	n	n	n	x
Cc1ccc(Cn2cc(/C=N/Nc3ccc([N+](=O)[O-])cn3)c3ccccc32)cc1	n	n	n	n	n	n
Cn1c(N)c(C(=O)CCl)c(=O)n(Cc2ccccc2)c1=O	x	99.1	x	n	n	n
N/C(=N\OC(=O)c1ccccc1Cl)c1ccncc1	n	n	n	n	59	n
COc1ccccc1CNC(=O)c1cc(C)nc2ccccc12	n	n	n	n	n	n
CCOC(=O)c1sc2nc(N3CCOCC3)c3c(c2c1N)CCN(Cc1ccccc1)C3	n	n	n	n	n	n
CCCOc1cccc(C2C(C(=O)c3cccs3)=C(O)C(=O)N2Cc2cccnc2)c1 (stereo not given)	n	n	n	n	n	n
N#C/C(=C\c1ccc(N2CCOCC2)o1)C(=O)NCC1CCCO1 (stereo not given)	n	86	n	n	n	n
Cc1[nH]c2ccccc2c1/C=N/Nc1nc2ccccc2[nH]1	n	n	n	n	143	n
O=C(c1ccc(Cn2cnnn2)cc1)N1CCCC(Nc2ccc(F)cc2)C1 (stereo not given)	n	n	n	n	n	n
COc1cc(/C=C2\CCCc3c2nc2ccccc2c3C(=O)O)cc(Br)c1O	n	97	n	n	n	n
Cc1ccc(NC(=O)CN(c2cc(C)cc(C)c2)S(=O)(=O)c2c(C)noc2C)nc1	n	n	n	n	n	n
Cc1oc(-c2cccc(Cl)c2)nc1CS(=O)(=O)CC(=O)NCCN1CCOCC1	n	95.4	n	n	n	n
O=C(COC(=O)c1ccc(O)cc1)Nc1ccc(S(=O)(=O)N2CCCC2)cc1	n	x	n	n	n	n
Nc1ccc(OCc2ccco2)cc1	n	n	n	n	n	n
SMILES	Efflux pump mplx	ALR H2O2 inh	VLA-4 inh	Bfl-1 A1 inh	AHR activator	Mot1-301 SUMO
Cc1cccc(NC(=O)C23CCC(C)(C(=O)O2)C3(C)C)c1 (stereo not given)	n	n	n	n	n	n
COc1ccccc1N1CC(C(=O)Nc2ccc(C)c(S(=O)(=O)N3CCOCC3)c2)CC1=O (stereo not given)	n	n	n	n	n	n
COc1ccccc1N1C(=O)CC(Sc2n[nH]c(-c3cccc(C)c3)n2)C1=O (stereo not given)	n	99	n	n	n	n
Nc1cc(N)nc(SCC(=O)Nc2ccccc2)n1	n	n	n	n	n	n
O=C(O)c1cccc(Oc2ccc([N+](=O)[O-])cc2)c1	n	n	n	n	n	n
CC(/C=C/C=C/c1ccccc1)=N/NC(=O)c1ccc2c(c1)OCCO2	n	n	n	n	n	n
Cc1cc(C(=O)Nc2ccc(Cl)cc2)on1	n	n	n	n	n	n
COc1ccc(N(C(=O)c2ccco2)C(C(=O)NC2CCCC2)c2cc(OC)c(OC)c(OC)c2)cc1 (stereo not given)	n	x	n	n	n	n
COCc1cc(C)nc(N2CCN(c3ccccc3)CC2)c1C#N	n	95	n	n	n	n
COC(=O)N/N=C/c1sc(N2CCCCC2)nc1-c1cccs1	n	98	n	n	n	n
